Laboratory results reported in PubChem BioAssay.
Calls of active or inactive are those of the source. Unless noted, the rule behind the calls is not given here.

Assays:
[1] = resazurin metabolic signal in HepG2 cells – cell-based, resazurin fluorescence, 24 h, PK04 Diversity Set, profiling panel (AID 1172); conditions: HepG2 viability, higher = more signal; note: test concentration not given here
[2] = budding yeast growth changes without added modifier – OD600, strain BY4716, 24 h, basal condition, primary screen (AID 1173); conditions: S. cerevisiae BY4716 growth, OD600, 24 h; higher = more signal, called active from +8 up or from −8 down
[3] = viability profiling in MM1S myeloma cells – cell-based, resazurin fluorescence, basal, 24 h, PK04 Diversity Set, profiling panel (AID 1174); conditions: higher = more signal, called active from +8 up or from −8 down;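 note: MM1S multiple myeloma cell line; test concentration not given here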
[4] = biological target: Dihydroorotate dehydrogenase (quinone), mitochondrial (Plasmodium falciparum (isolate 3D7)) (UniProt Q08210); assay: inhibition of P. falciparum DHODH – biochemical, C-terminal His tag, absorbance 600 nm, primary screen (AID 1175); conditions: PfDHODH enzyme, DCIP absorbance 600 nm; higher = more signal, called active from +8 up or from −8 down;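 note: recombinant parasite enzyme with a five histidine tag at its C terminus; test concentration not given here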
Dihydroorotate dehydrogenase (quinone), mitochondrial (Plasmodium falciparum (isolate 3D7)), sequence (Q08210 whole entry, looked up): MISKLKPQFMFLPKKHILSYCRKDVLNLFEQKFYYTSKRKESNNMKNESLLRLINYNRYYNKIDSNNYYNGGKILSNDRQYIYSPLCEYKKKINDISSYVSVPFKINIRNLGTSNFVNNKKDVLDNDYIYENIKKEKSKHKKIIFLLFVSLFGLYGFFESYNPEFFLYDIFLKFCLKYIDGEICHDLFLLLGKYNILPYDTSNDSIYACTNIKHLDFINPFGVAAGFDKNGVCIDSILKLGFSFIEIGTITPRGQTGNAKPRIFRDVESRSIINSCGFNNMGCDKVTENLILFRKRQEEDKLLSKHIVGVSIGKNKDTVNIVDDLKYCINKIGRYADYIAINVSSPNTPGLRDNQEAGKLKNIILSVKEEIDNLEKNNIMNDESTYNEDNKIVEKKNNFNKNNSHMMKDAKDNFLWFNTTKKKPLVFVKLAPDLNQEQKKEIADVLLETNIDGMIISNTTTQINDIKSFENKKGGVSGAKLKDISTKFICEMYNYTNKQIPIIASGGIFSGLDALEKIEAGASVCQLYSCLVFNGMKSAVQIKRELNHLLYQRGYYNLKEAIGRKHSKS

[5] = inhibition of PAO1 biofilm formation – strain PAO1, LB-PBS medium, absorbance 600 nm, primary screen (AID 1176); note: test concentration not given here; conditions: P. aeruginosa PAO1 growth/biofilm, A600, 12 h; higher = more signal
[6] = growth modulation of vineyard yeast isolate – strain RM11-1a, OD600, basal, 24 h, primary screen (AID 1177);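 note: cultures grown under basal conditions with no added stressor; test concentration not given here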; conditions: S. cerevisiae RM11-1a growth, OD600, 24 h; higher = more signal, called active from +8 up or from −8 down
[7] = growth of efflux-deficient E. coli DRC39 – strain DRC39, OD650, 24 h, E. coli filamentation inducers, primary screen (AID 1178);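 note: growth measured as culture turbidity by optical density at 650 nm; test concentration not given here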; conditions: E. coli DRC39 acrAB, higher = more signal, called active from +8 up or from −8 down
[8] = growth of efflux-deficient E. coli DRC39 – strain DRC39, OD650, 48 h, E. coli filamentation inducers, primary screen (AID 1179);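 note: screen aims at cell division blockers that make cells filament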; conditions: E. coli DRC39 delta-acrAB growth, higher = more signal, called active from +8 up or from −8 down
[9] = viability profiling in RPMI8226 myeloma cells – cell-based, resazurin fluorescence, basal, 24 h, PK04 Diversity Set, profiling panel (AID 1180); conditions: higher = more signal;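 note: RPMI8826 multiple myeloma cell line at 5000 cells per well; test concentration not given here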
[10] = biological target: E3 ubiquitin-protein ligase XIAP (Homo sapiens) (UniProt P98170); assay: small molecules binding XIAP protein – biophysical, small-molecule microarray, fluorescence 635 nm, primary screen (AID 1181); conditions: higher = more signal;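 note: score merges 667 nm emission and signal to noise over triplicate slides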
E3 ubiquitin-protein ligase XIAP (Homo sapiens), sequence (P98170 whole entry, looked up): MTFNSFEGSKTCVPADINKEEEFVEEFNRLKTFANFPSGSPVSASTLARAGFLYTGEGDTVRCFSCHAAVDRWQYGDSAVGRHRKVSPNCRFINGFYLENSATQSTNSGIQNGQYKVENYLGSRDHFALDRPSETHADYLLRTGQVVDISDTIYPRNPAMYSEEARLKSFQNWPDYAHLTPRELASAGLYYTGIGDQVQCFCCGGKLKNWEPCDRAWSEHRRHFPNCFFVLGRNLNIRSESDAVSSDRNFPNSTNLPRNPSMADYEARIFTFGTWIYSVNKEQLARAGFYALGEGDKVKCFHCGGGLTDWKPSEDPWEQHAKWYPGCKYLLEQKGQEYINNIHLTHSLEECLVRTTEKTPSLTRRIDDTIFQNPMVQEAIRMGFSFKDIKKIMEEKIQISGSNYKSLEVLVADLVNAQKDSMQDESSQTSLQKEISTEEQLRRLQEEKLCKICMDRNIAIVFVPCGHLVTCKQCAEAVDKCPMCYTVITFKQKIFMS

SMILES | z-score [1] | z-score [2] | z-score [3] | composite z-score [4] | z-score [5] | z-score [6] | z-score [7] | z-score [8] | z-score [9] | composite z-score [10]
CC(C)(C)N1C(=O)[C@H]2[C@H]3[C@H](O)[C@H](O)CC(=NO[C@@H]4O[C@H](CO)[C@@H](O)[C@H](O)[C@H]4O)[C@H]3CC[C@H]2C1=O | -0.849 | -1.3 (inactive) | -0.623 (inactive) | -0.982 (inactive) | 1.15 (inactive) | 0.339 (inactive) | -0.341 (inactive) | -1.45 (inactive) | -0.817 | -0.142
CC(CCN1CCCCc2nc(C)c(C)cc21)=NO[C@H](C)c1cn([C@H](CO)Cc2ccccc2)nn1 | -0.605 | -0.241 (inactive) | 0.0783 (inactive) | 0.301 (inactive) | -0.503 (inactive) | -0.134 (inactive) | -0.894 (inactive) | -0.488 (inactive) | 0.594 | 0.0595
CC(C)CCN1CCc2nc(COc3ccccc3)c3c(c2C1)CO[C@@H](C)C3 | -0.226 | -0.83 (inactive) | 0.291 (inactive) | 0.0368 (inactive) | 0.462 (inactive) | 0.288 (inactive) | 1.1 (inactive) | -0.341 (inactive) | 0.327 | -0.161
Cc1ccc(S(=O)(=O)N[C@H]2COC(=O)CC=C[C@@H](C)COC(=O)CC=C[C@@H]2C)cc1 | -0.118 | -0.603 (inactive) | 0.186 (inactive) | -0.765 (inactive) | -0.319 (inactive) | 0.313 (inactive) | 0.0613 (inactive) | -0.0105 (inactive) | 0.108 | -0.239
C[C@@H](c1ccccc1)N1C(=O)[C@H]2[C@H]3[C@H](O)[C@H](O)CC(=NO[C@@H]4O[C@H](CO)[C@@H](O)[C@H](O)[C@H]4O)[C@H]3CC[C@H]2C1=O | -0.495 | 0.561 (inactive) | 0.174 (inactive) | -0.28 (inactive) | 0.389 (inactive) | 0.0857 (inactive) | -0.837 (inactive) | 0.11 (inactive) | 0.577 | 0.057
C[C@H]1Cc2c(COc3ccccc3)nc3c(c2CO1)CN(CCOc1ccccc1)CC3 | -0.503 | -3.09 (inactive) | 0.598 (inactive) | -0.555 (inactive) | 1.69 (inactive) | -0.466 (inactive) | 1.52 (inactive) | 0.996 (inactive) | 0.961 | -0.0767
CC(C)=CCCC(C)=CCON=C1C[C@@H](O)[C@@H](O)[C@@H]2[C@@H]3C(=O)N(Cc4ccccc4)C(=O)[C@@H]3CC[C@H]12 | 1.17 | -2.99 (inactive) | 1.14 (inactive) | -0.88 (inactive) | 0.507 (inactive) | -1.28 (inactive) | -0.366 (inactive) | 0.167 (inactive) | 0.369 | -0.177
CCCNC(=O)OC[C@H]1O[C@H](CCON=C(C)CCC(=O)OC[C@H]2O[C@H](c3ccccc3)C=C[C@@H]2Oc2ccc(OC)cc2)C=C[C@@H]1Oc1ccc(OC)cc1 | 0.704 | 0.195 (inactive) | 0.205 (inactive) | -1.13 (inactive) | 0.0525 (inactive) | 0.17 (inactive) | 0.629 (inactive) | 0.363 (inactive) | 1.31 | -0.171
CCCCC#C[C@@H]1C=C[C@H](Oc2cc(OC)c(OC)c(OC)c2)[C@@H](COC(=O)OCC)O1 | -0.826 | -0.535 (inactive) | -1.03 (inactive) | -1.48 (inactive) | 0.806 (inactive) | 0.628 (inactive) | 1.02 (inactive) | 0.751 (inactive) | -0.65 | -0.113
C[C@@H]1CC[C@H]2C(=O)O[C@@H](Cc3ccccc3)CN2[C@H]1c1ccc(Br)cc1 | 0.603 | -1.06 (inactive) | 0.656 (inactive) | 0.245 (inactive) | -0.491 (inactive) | 0.37 (inactive) | -0.402 (inactive) | -0.161 (inactive) | 0.0066 | 0.0871
CC(CCN1CCc2nc(-c3ccccc3)c(-c3ccccc3)cc2C1)=NOC[C@@H](O)COCc1ccco1 | -1.2 | -2 (inactive) | -1.88 (inactive) | -0.727 (inactive) | -0.0417 (inactive) | 0.358 (inactive) | 0.943 (inactive) | 1.14 (inactive) | -1.31 | 0.239
COc1ccc(O[C@@H]2[C@H](O)CO[C@@H]2C=Cc2ccccc2)cc1 | -0.489 | -2.44 (inactive) | 0.995 (inactive) | -3.01 (inactive) | 0.815 (inactive) | -0.614 (inactive) | -1.16 (inactive) | -1.93 (inactive) | 0.54 | 0.0975
CC(C)=NO[C@H](C)c1cn([C@H](CO)Cc2ccccc2)nn1 | 0.0622 | -0.489 (inactive) | -0.11 (inactive) | -0.784 (inactive) | 0.204 (inactive) | -0.493 (inactive) | 0.517 (inactive) | -1.91 (inactive) | 0.672 | -0.0538
